# Several values for one entry are separate records, joined by “and”; a condition that tells them apart may be missing. Equal values may be shown once. About 2,000 (36%) of roughly 5,500 compounds were called active. Another 18% or so got no clear call; they are omitted. The list shows a part of the results. Unmarked numbers belong to inactive results. Cut-off read from the data, not from the text of the source: active = normalized growth mostly below about 0.91 (no sharp cut-off); inconclusive = no clear call, values can overlap the other calls; inactive = mostly above about 0.92.
# Test: chemical genetic growth profiling, strain panel (AID 1159580);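 note: tested at 20 µM; growth read once vehicle control cultures reached saturation at 30 °C; 1 = growth at the plate median or of vehicle wells; lower values mean less growth of the strain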
# Conditions: S. cerevisiae deletion strains, growth OD
structure (smiles),measurement,setting,value
COC(=O)c1c(C)c2c(c(C)c1O)OC(=O)c1c(C)c(Cl)c(O)c(Cl)c1O2,normalized growth,"locus YAL021C, strain ccr4, stronger effect = lower value",0.943
same,normalized growth,"locus YAL026C, strain drs2, stronger effect = lower value",0.951
same,normalized growth,"locus YAL030W, strain snc1, stronger effect = lower value",0.969
same,normalized growth,"locus YBL061C, strain skt5, stronger effect = lower value",0.968
same,normalized growth,"locus YBR009C, strain hhf1, stronger effect = lower value",0.935
same,normalized growth,"locus YBR021W, strain FUR4, stronger effect = lower value",0.962
same,normalized growth,"locus YBR023C, strain chs3, stronger effect = lower value",0.959
same,normalized growth,"locus YBR171W, strain sec66, stronger effect = lower value",0.975
same,normalized growth,"locus YBR229C, strain ROT2, stronger effect = lower value",0.985
same,normalized growth,"locus YBR231C, strain swc5, stronger effect = lower value",0.976
same,normalized growth,"locus YBR279W, strain paf1, stronger effect = lower value",0.944
same,normalized growth,"locus YCL011C, strain gbp2, stronger effect = lower value",0.96
same,normalized growth,"locus YCL016C, strain dcc1, stronger effect = lower value",0.967
same,normalized growth,"locus YCL029C, strain bik1, stronger effect = lower value",1.03
same,normalized growth,"locus YCL069W, strain vba3, stronger effect = lower value",0.944
same,normalized growth,"locus YCR088W, strain abp1, stronger effect = lower value",0.96
same,normalized growth,"locus YDL005C, strain med2, stronger effect = lower value",0.947
same,normalized growth,"locus YDL035C, strain GPR1, stronger effect = lower value",0.894
same,normalized growth,"locus YDL040C, strain nat1, stronger effect = lower value",0.943
same,normalized growth,"locus YDL074C, strain BRE1, stronger effect = lower value",0.926
same,normalized growth,"locus YDL101C, strain DUN1, stronger effect = lower value",0.98
same,normalized growth,"locus YDL134C, strain PPH21, stronger effect = lower value",0.941
same,normalized growth,"locus YDL185W, strain tfp1, stronger effect = lower value",0.995
same,normalized growth,"locus YDL192W, strain arf1, stronger effect = lower value",0.922
same,normalized growth,"locus YDR001C, strain nth1, stronger effect = lower value",0.969
same,normalized growth,"locus YDR069C, strain doa4, stronger effect = lower value",0.967
same,normalized growth,"locus YDR101C, strain arx1, stronger effect = lower value",1
same,normalized growth,"locus YDR137W, strain rgp1, stronger effect = lower value",0.87
same,normalized growth,"locus YDR159W, strain sac3, stronger effect = lower value",0.902
same,normalized growth,"locus YDR162C, strain NBP2, stronger effect = lower value",0.734 (active)
same,normalized growth,"locus YDR195W, strain ref2",1.03
same,normalized growth,"locus YDR297W, strain sur2, stronger effect = lower value",0.944
same,normalized growth,"locus YDR318W, strain mcm21, stronger effect = lower value",0.975
same,normalized growth,"locus YDR334W, strain swr1, stronger effect = lower value",0.939
same,normalized growth,"locus YDR335W, strain msn5, stronger effect = lower value",0.939
same,normalized growth,"locus YDR388W, stronger effect = lower value",0.984
same,normalized growth,"locus YDR392W, strain spt3, stronger effect = lower value",0.617 (active)
same,normalized growth,"locus YDR502C, strain sam2, stronger effect = lower value",0.96
same,normalized growth,"locus YEL003W, strain gim4, stronger effect = lower value",0.969
same,normalized growth,"locus YEL037C, strain rad23, stronger effect = lower value",0.957
same,normalized growth,"locus YEL061C, strain CIN8 (second series), stronger effect = lower value",0.961
same,normalized growth,"locus YEL061C, strain CIN8, stronger effect = lower value",0.986
same,normalized growth,"locus YER015W, strain faa2, stronger effect = lower value",0.977
same,normalized growth,"locus YER016W, strain bim1, stronger effect = lower value",0.96
same,normalized growth,"locus YER110C, stronger effect = lower value",1.03
same,normalized growth,"locus YER111C, strain swi4, stronger effect = lower value",0.979
same,normalized growth,"locus YER155C, strain BEM2 (second series), stronger effect = lower value",0.97
same,normalized growth,"locus YER155C, strain BEM2, stronger effect = lower value",1.01
same,normalized growth,"locus YER167W, strain BCK2, stronger effect = lower value",0.937
same,normalized growth,"locus YFR010W, strain ubp6, stronger effect = lower value",0.952
same,normalized growth,"locus YGL078C, strain dbp3, stronger effect = lower value",0.991
same,normalized growth,"locus YGL086W, strain mad1, stronger effect = lower value",0.962
same,normalized growth,"locus YGL167C, strain pmr1, stronger effect = lower value",0.95
same,normalized growth,"locus YGL173C, strain kem1, stronger effect = lower value",0.966
same,normalized growth,"locus YGL227W, strain vid30, stronger effect = lower value",0.969
same,normalized growth,"locus YGL240W, strain doc1, stronger effect = lower value",0.93
same,normalized growth,"locus YGL248W, strain PDE1, stronger effect = lower value",0.983
same,normalized growth,"locus YGL253W, strain hxk2, stronger effect = lower value",0.952
same,normalized growth,"locus YGR135W, strain pre9, stronger effect = lower value",0.964
same,normalized growth,"locus YGR229C, strain SMI1, stronger effect = lower value",0.462 (active)
same,normalized growth,"locus YGR252W, strain gcn5, stronger effect = lower value",0.927
same,normalized growth,"locus YHR013C, strain ard1, stronger effect = lower value",0.946
same,normalized growth,"locus YHR027C, strain rpn1, stronger effect = lower value",0.957
same,normalized growth,"locus YHR030C, strain SLT2, stronger effect = lower value",0.992 and 0.949
same,normalized growth,"locus YHR079C, strain IRE1 (second series), stronger effect = lower value",1.03
same,normalized growth,"locus YHR079C, strain IRE1, stronger effect = lower value",0.94
same,normalized growth,"locus YHR094C, strain hxt1, stronger effect = lower value",1.03
same,normalized growth,"locus YHR129C, strain ARP1, stronger effect = lower value",0.973
same,normalized growth,"locus YHR142W, strain chs7, stronger effect = lower value",0.849 (active)
same,normalized growth,"locus YHR200W, strain rpn10, stronger effect = lower value",0.993
same,normalized growth,"locus YIL066C, strain RNR3, stronger effect = lower value",0.892
same,normalized growth,"locus YIL073C, strain SPO22, stronger effect = lower value",0.976
same,normalized growth,"locus YIL125W, strain kgd1, stronger effect = lower value",1.01
same,normalized growth,"locus YIR030C, strain dcg1, stronger effect = lower value",1.02
same,normalized growth,"locus YJL092W, strain hpr5, stronger effect = lower value",0.979
same,normalized growth,"locus YJL095W, strain BCK1 (second series), stronger effect = lower value",0.955
same,normalized growth,"locus YJL095W, strain BCK1, stronger effect = lower value",0.84 and 0.969
same,normalized growth,"locus YJL115W, strain asf1, stronger effect = lower value",0.956
same,normalized growth,"locus YJL129C, strain trk1, stronger effect = lower value",0.9
same,normalized growth,"locus YJL134W, strain LCB3, stronger effect = lower value",1
same,normalized growth,"locus YJL154C, strain vps35, stronger effect = lower value",0.967
same,normalized growth,"locus YJL164C, strain tpk1, stronger effect = lower value",0.926
same,normalized growth,"locus YJL166W, strain qcr8, stronger effect = lower value",0.94
same,normalized growth,"locus YJL168C, strain set2, stronger effect = lower value",0.997
same,normalized growth,"locus YJL187C, strain SWE1 (second series), stronger effect = lower value",0.966
same,normalized growth,"locus YJR043C, strain POL32, stronger effect = lower value",0.853 (active)
same,normalized growth,"locus YJR066W, strain TOR1, stronger effect = lower value",0.878
same,normalized growth,"locus YKL009W, strain mrt4, stronger effect = lower value",1.01
same,normalized growth,"locus YKL068W, stronger effect = lower value",1
same,normalized growth,"locus YKL085W, strain MDH1 (second series), stronger effect = lower value",1.01
same,normalized growth,"locus YKL085W, strain MDH1, stronger effect = lower value",1.01
same,normalized growth,"locus YKL160W, strain elf1, stronger effect = lower value",0.956
same,normalized growth,"locus YKL190W, strain CNB1, stronger effect = lower value",0.957
same,normalized growth,"locus YKR001C, strain vps1, stronger effect = lower value",0.937
same,normalized growth,"locus YKR026C, strain gcn3, stronger effect = lower value",0.97
same,normalized growth,"locus YKR091W, strain srl3, stronger effect = lower value",0.967
same,normalized growth,"locus YLL001W, strain dnm1, stronger effect = lower value",0.959
same,normalized growth,"locus YLL026W, stronger effect = lower value",0.975
same,normalized growth,"locus YLL041C, strain sdh2, stronger effect = lower value",0.964
same,normalized growth,"locus YLR027C, strain aat2, stronger effect = lower value",0.984
same,normalized growth,"locus YLR039C, strain RIC1, stronger effect = lower value",0.928
same,normalized growth,"locus YLR058C, strain SHM2, stronger effect = lower value",0.985
same,normalized growth,"locus YLR102C, strain apc9, stronger effect = lower value",1.01
same,normalized growth,"locus YLR113W, strain HOG1, stronger effect = lower value",1.04
same,normalized growth,"locus YLR221C, strain rsa3, stronger effect = lower value",0.958
same,normalized growth,"locus YLR258W, strain gsy2, stronger effect = lower value",0.937
same,normalized growth,"locus YLR262C, strain YPT6 (second series), stronger effect = lower value",0.855 (active)
same,normalized growth,"locus YLR262C, strain YPT6, stronger effect = lower value",0.865
same,normalized growth,"locus YLR268W, strain sec22, stronger effect = lower value",1
same,normalized growth,"locus YLR320W, strain mms22, stronger effect = lower value",0.932
same,normalized growth,"locus YLR330W, strain CHS5, stronger effect = lower value",0.987
same,normalized growth,"locus YLR342W, strain FKS1 (second series), stronger effect = lower value",0.751 (active)
same,normalized growth,"locus YLR342W, strain FKS1, stronger effect = lower value",0.971
same,normalized growth,"locus YLR357W, strain rsc2, stronger effect = lower value",0.922
same,normalized growth,"locus YLR370C, strain arc18, stronger effect = lower value",0.958
same,normalized growth,"locus YLR371W, strain rom2, stronger effect = lower value",1.03
same,normalized growth,"locus YLR384C, strain iki3, stronger effect = lower value",0.983
same,normalized growth,"locus YLR418C, strain cdc73, stronger effect = lower value",0.83 (active)
same,normalized growth,"locus YML016C, strain PPZ1, stronger effect = lower value",1.01
same,normalized growth,"locus YML032C, strain rad52, stronger effect = lower value",0.959
same,normalized growth,"locus YML120C, strain ndi1, stronger effect = lower value",0.957
same,normalized growth,"locus YML124C, strain tub3, stronger effect = lower value",1.02
same,normalized growth,"locus YMR058W, strain fet3, stronger effect = lower value",0.95
same,normalized growth,"locus YMR078C, strain ctf18, stronger effect = lower value",1.01
same,normalized growth,"locus YMR125W, strain sto1, stronger effect = lower value",0.986
same,normalized growth,"locus YMR129W, stronger effect = lower value",0.974
same,normalized growth,"locus YMR205C, strain PFK2, stronger effect = lower value",0.879
same,normalized growth,"locus YMR223W, strain ubp8, stronger effect = lower value",0.949
same,normalized growth,"locus YMR231W, strain pep5, stronger effect = lower value",0.954
same,normalized growth,"locus YMR307W, strain GAS1, stronger effect = lower value",0.545 (active)
same,normalized growth,"locus YNL067W, strain RPL9B, stronger effect = lower value",0.996
same,normalized growth,"locus YNL071W, strain lat1, stronger effect = lower value",0.932
same,normalized growth,"locus YNL183C, strain NPR1, stronger effect = lower value",0.931
same,normalized growth,"locus YNL209W, strain ssb2, stronger effect = lower value",0.991
same,normalized growth,"locus YNL233W, strain BNI4, stronger effect = lower value",0.916
same,normalized growth,"locus YNL248C, strain rpa49, stronger effect = lower value",0.954
same,normalized growth,"locus YNL250W, strain rad50, stronger effect = lower value",1.02
same,normalized growth,"locus YNL271C, strain bni1, stronger effect = lower value",1
same,normalized growth,"locus YNL298W, strain CLA4, stronger effect = lower value",1.01
same,normalized growth,"locus YNL307C, strain MCK1, stronger effect = lower value",0.978
same,normalized growth,"locus YNL322C, strain KRE1 (second series), stronger effect = lower value",0.976
same,normalized growth,"locus YNR049C, strain mso1, stronger effect = lower value",0.955
same,normalized growth,"locus YNR052C, strain pop2, stronger effect = lower value",0.967
same,normalized growth,"locus YOL012C, strain htz1",1.87
same,normalized growth,"locus YOL147C, strain pex11, stronger effect = lower value",1
same,normalized growth,"locus YOR001W, strain rrp6, stronger effect = lower value",0.945
same,normalized growth,"locus YOR061W, strain CKA2, stronger effect = lower value",0.99
same,normalized growth,"locus YOR069W, strain VPS5, stronger effect = lower value",1.01
same,normalized growth,"locus YOR070C, strain gyp1, stronger effect = lower value",0.98
same,normalized growth,"locus YOR080W, strain dia2, stronger effect = lower value",0.965
same,normalized growth,"locus YOR083W, strain WHI5, stronger effect = lower value",0.932
same,normalized growth,"locus YOR106W, strain vam3, stronger effect = lower value",0.877
same,normalized growth,"locus YOR136W, strain idh2, stronger effect = lower value",0.997
same,normalized growth,"locus YOR144C, strain elg1, stronger effect = lower value",1.02
same,normalized growth,"locus YOR184W, strain ser1, stronger effect = lower value",0.874
same,normalized growth,"locus YOR231W, strain MKK1, stronger effect = lower value",0.972
same,normalized growth,"locus YOR265W, strain rbl2, stronger effect = lower value",0.962
same,normalized growth,"locus YOR270C, strain vph1, stronger effect = lower value",0.715 (active)
same,normalized growth,"locus YOR290C, strain snf2, stronger effect = lower value",0.92
same,normalized growth,"locus YOR316C, strain cot1, stronger effect = lower value",1
same,normalized growth,"locus YPL051W, strain arl3, stronger effect = lower value",0.925
same,normalized growth,"locus YPL078C, strain atp4, stronger effect = lower value",0.964
same,normalized growth,"locus YPL106C, strain sse1, stronger effect = lower value",0.903
same,normalized growth,"locus YPL240C, strain hsp82, stronger effect = lower value",0.96
same,normalized growth,"locus YPL256C, strain CLN2, stronger effect = lower value",0.954
same,normalized growth,"locus YPR119W, strain clb2, stronger effect = lower value",1
same,normalized growth,"locus YPR141C, strain kar3, stronger effect = lower value",0.995
same,normalized growth,"locus YPR163C, strain tif3, stronger effect = lower value",1.02
same,normalized growth,"locus YPR167C, strain met16, stronger effect = lower value",0.982
same,normalized growth,"strain wtn01, stronger effect = lower value",1

# Source: PubChem BioAssay AID1159580 (chemical genetic matrix, 2015)
